Values joined by “and” are separate entries in the source; they are usually repeats but may differ in a detail not shown here. Equal entries are not always repeated. Active and inactive are the calls of the source. The calls were made as follows: active = hit-call score of the fitted dose curve at least 0.9, where 1 is the maximum; inactive = score below 0.9.
read-out: not listed separately; assay: BSK_BT_Bcell_Proliferation: Viability Assessment in the BioMAP Diversity Plus: BT Assay for B cell Proliferation (AID 2284227); settings: primary human B cells with PBMC
In short: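 Human B cell/PBMC co-culture; test chemical added; 72 h; TCA fix (10%), 0.1% SRB stain, A560 for total protein as a proliferation read-out; positive-direction fit vs DMSO baseline.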

Row | SMILES | outcome | AC50
1 | CCOC(=O)C1=NOC(c2ccccc2)(c2ccccc2)C1 | inactive | –
2 | CC1(C)CC(O)CC(C)(C)N1[O] | inactive | –
3 | CCCCCCOC(=O)CCCCC(=O)OCCCCCC | inactive | –
4 | C=CC(=O)OCC(C)OCC(C)OCC(C)OC(=O)C=C (centres undefined) | – | 11.5 µM (active)
5 | CC(C)CCCCCOC(=O)CS | inactive | –
6 | CCCCCCC=O | inactive | –
7 | CCCCCCCCC(CO)CCCCCC (centres undefined) | inactive | –
8 | CCCCCCCO | inactive | –
9 | CCOC(=O)/C=C\C(=O)OCC | inactive | –
10 | CCOC(=O)C1=NN(c2ccc(Cl)cc2Cl)C(C)(C(=O)OCC)C1 (centres undefined) | inactive | –
11 | Fc1ccc(Br)cc1 | inactive | –
12 | C=CC(=O)OCCCCCCOC(=O)C=C | – | 13.2 µM (active)
13 | C=CCCCCCCCCC=O | inactive | –
14 | CC(c1cc(C(C)(C)C)cc(C(C)(C)C)c1O)c1cc(C(C)(C)C)cc(C(C)(C)C)c1O | – | 28.1 µM (active)
15 | CCc1cccc(C)c1N(C(=O)CS(=O)(=O)O)C(C)COC (centres undefined) | inactive | –
16 | CCN1CN(CC)CN(CC)C1 | inactive | –
17 | COc1ccc(C(=O)/C(Br)=C\C(=O)O)cc1 | – | 25.4 µM (active) and 18.6 µM (active)
18 | CC=C(C)C=CC=C(C)C | – | 26.9 µM (active)
19 | CC/C=C\C/C=C\C/C=C\CCCCCCCC(=O)OC | – | 21.6 µM (active)
20 | CC(Cl)COP(=O)(OCC(C)Cl)OCC(C)Cl (centres undefined) | inactive | –
21 | O=C(O)C(F)(F)C(F)(F)C(F)(F)C(F)(F)C(=O)O | inactive | –
22 | C[N+](C)(C)CCCNS(=O)(=O)C(F)(F)C(F)(F)C(F)(F)C(F)(F)C(F)(F)C(F)(F)C(F)(F)C(F)(F)F | inactive | –

read-out: Interleukin 6 (IL6), IL6 (gene 3569); assay: BSK_BT_xIL6: BioMAP Diversity Plus: BT Assay for Interleukin 6 (IL6) Biomarker Activity (AID 2284228); settings: primary human B cells with PBMC
In short: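 Chemical added to human B cell/PBMC co-culture → 24 h → supernatant IL-6 by Luminex xMAP → fit vs DMSO baseline, upward direction.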

Row | SMILES | AC50 | outcome
23 | CCOC(=O)C1=NOC(c2ccccc2)(c2ccccc2)C1 | 6.05 µM (active) | –
24 | CC1(C)CC(O)CC(C)(C)N1[O] | – | inactive
25 | CCCCCCOC(=O)CCCCC(=O)OCCCCCC | – | inactive
26 | C=CC(=O)OCC(C)OCC(C)OCC(C)OC(=O)C=C (centres undefined) | 5.07 µM (active) | –
27 | CC(C)CCCCCOC(=O)CS | – | inactive
28 | CCCCCCC=O | – | inactive
29 | CCCCCCCCC(CO)CCCCCC (centres undefined) | 30.2 µM (active) | –
30 | CCCCCCCO | – | inactive
31 | CCOC(=O)/C=C\C(=O)OCC | – | inactive
32 | CCOC(=O)C1=NN(c2ccc(Cl)cc2Cl)C(C)(C(=O)OCC)C1 (centres undefined) | – | inactive
33 | Fc1ccc(Br)cc1 | – | inactive
34 | C=CC(=O)OCCCCCCOC(=O)C=C | 7.22 µM (active) | –
35 | C=CCCCCCCCCC=O | – | inactive
36 | CC(c1cc(C(C)(C)C)cc(C(C)(C)C)c1O)c1cc(C(C)(C)C)cc(C(C)(C)C)c1O | 32.3 µM (active) | –
37 | CCc1cccc(C)c1N(C(=O)CS(=O)(=O)O)C(C)COC (centres undefined) | – | inactive
38 | CCN1CN(CC)CN(CC)C1 | – | inactive
39 | COc1ccc(C(=O)/C(Br)=C\C(=O)O)cc1 | 20 µM (active) | –
40 | CC=C(C)C=CC=C(C)C | 14.1 µM (active) | –
41 | CC/C=C\C/C=C\C/C=C\CCCCCCCC(=O)OC | 13.5 µM (active) | –
42 | CC(Cl)COP(=O)(OCC(C)Cl)OCC(C)Cl (centres undefined) | – | inactive
43 | O=C(O)C(F)(F)C(F)(F)C(F)(F)C(F)(F)C(=O)O | – | inactive
44 | C[N+](C)(C)CCCNS(=O)(=O)C(F)(F)C(F)(F)C(F)(F)C(F)(F)C(F)(F)C(F)(F)C(F)(F)C(F)(F)F | – | inactive
